Screening results deposited in PubChem BioAssay by National Center for Advancing Translational Sciences (NCATS).
CHX counter = counter-screen hit for Shiga toxin inhibitors, cycloheximide; cell reporter, cycloheximide protein synthesis inhibition counterscreen; max response, %; 12% of 300,000 active; in the data active = max response mostly above about 13%, no sharp cut-off; inactive = mostly below about 14%; also: read at 38.3 µM for the half of the compounds with a filed dose
Shiga toxin inh = inhibitors of Shiga toxin in Vero cells. 9.2% of 290,000 active. Vero cells, Shiga toxin protein synthesis inhibition reporter. inhibition, % at 38.7 µM; in the data active = inhibition mostly above about 28%, no sharp cut-off; inactive = mostly below about 43%
FMDV antiviral = antivirals against foot and mouth disease virus. FMDV antiviral cell-based qHTS. Potency, µM (series often up to 57.9 µM), usual class: inhibitors. 1.2% of 410,000 active; calls by dose curve; tested in HEK293T cells; also: read-out not given here; nearly all actives have a fitted effect of over 45% in size
Sm TGR block = inhibitors of Schistosoma mansoni thioredoxin glutathione reductase; purified TGR, DTNB reduction, TNB absorbance 405 nm; AID 485364; 3% of 360,000 active; Potency, µM (titrated, usually from 114 µM), actives largely listed as inhibitors; active = well fitted inhibition curve with a large enough effect; inconclusive = small, poorly fitted or top-dose-only effect; inactive = no such curve, though single readings can be large or run the other way; also: nearly all actives have a fitted effect of over 60% in size
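First, TGR (20 nM dispensed) and NADPH were mixed with compound. Second, a 15 min room-temperature incubation followed. Third, further NADPH and then DTNB were added to start the reaction. Finally, TNB absorbance was monitored kinetically.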
A number is an active result; – = inactive; ? = inconclusive; · = no result shown. In the library only some 12% were active in any assay of this set; here they are far more common.

SMILES	CHX counter	Shiga toxin inh	FMDV antiviral	Sm TGR block
Cc1ccc(-n2c(C)cc(C(=O)COc3cccnc3[N+](=O)[O-])c2C)cc1	42.9	54.4	?	–
Clc1cccc(Nc2nc(-c3ccncc3)cs2)c1	–	–	–	–
Cc1ccccc1-n1nc2c(c1NC(=O)CCCl)CSC2	–	–	–	18µM
CC(C)=CCn1cnc2c1c(=O)n(C)c(=O)n2C	·	·	–	·
CCCCc1c(-c2cccc(Cl)c2)ncn1CCc1ccccc1OC	·	·	22µM	·
Cc1ncc2c(c1CNC(=O)c1cncs1)CCN(C(=O)c1ccc(C(F)(F)F)cc1)C2	·	·	–	·
Cc1cc(C)c2c(NC(=S)NC(=O)c3ccccc3)n[nH]c2n1	–	–	–	–
CCc1ccc(OCc2cccc(C(=O)N/N=C\c3cnn(C)c3C)c2)cc1	–	53	–	–
O=C(c1ccco1)N1CCC2(CC1)CN(C(c1ccccc1)c1ccccc1)C2	·	·	–	·
CCOC(=O)c1ccccc1NC(=O)N(C)CCc1c(C)nn(CC)c1C	·	·	–	–
Cc1onc(-c2ccccc2)c1C(=O)N/N=C/C(Br)=C/c1ccccc1	–	–	–	–
N#C/C(=C\c1ccc([N+](=O)[O-])cc1)C(=O)Nc1ccccc1O	31	–	–	–
COc1ccc(-c2ccc(SCc3cccnc3)nn2)cc1OC	19	–	–	–
N#C/C(=C\c1ccc(O)c(O)c1)C(=O)NCCCCc1ccccc1	·	·	–	·
O=C(Nc1ccc(Cl)cc1)c1ccc2nsnc2c1	35	97	–	–
CCc1cc(/C(Cc2csc(C)n2)=N/O)c(O)cc1O	–	–	?	–
Cc1ccc(/C=N/Nc2ccc(Cl)nn2)cc1	13	45	–	–
CN(C)c1ccc(CN(CC2CCCO2)C(=O)COc2ccccc2Cl)cc1 (centres undefined)	·	·	–	–
O=C(Nc1nc2ccccc2n1Cc1ccccc1)c1ccco1	26	–	–	–
CCOC(=O)c1ccc(N2CCN(c3cccc(Cl)c3)CC2)c(NC(=O)Nc2ccc(OC)cc2OC)c1	·	·	–	–
Cc1nn(C)c2c1c(C(F)(F)F)cc(=O)n2CC(=O)NCc1ccccc1Cl	·	·	–	–
O=C(O)c1cc(NCc2cc(O)ccc2O)ccc1O	–	–	–	·
CC(C)(C)c1nnc(NC(=O)c2cccs2)s1	71.0	75.1	–	–
COc1ccc(NC2=NC(C)(CO)CS2)cc1 (centres undefined)	14	–	–	–
CN1CCC(=C2c3ccccc3CCc3sccc32)CC1	–	–	?	–
SMILES	CHX counter	Shiga toxin inh	FMDV antiviral	Sm TGR block
Cc1cc(C)n(-c2nc3ccccc3c(=O)n2OCC(=O)N(C)C)n1	–	–	–	–
COc1ccccc1NC(=O)CCc1nc2ccccc2s1	15	–	–	–
CC(C)N(Cc1ccccc1)C(=O)Cn1ncc2c([nH]c3ccccc32)c1=O	·	·	?	–
Cc1[nH]nc(NCCO)c1[N+](=O)[O-]	–	–	–	–
CC(=O)O[C@@H]1CC[C@@]2(C)[C@H](C1)[C@H](OC(C)=O)C[C@@H]1[C@@H]2C[C@H]2[C@@H]3CN4C[C@H](C)CC[C@H]4[C@H](C)[C@H]3CC[C@@]12O	–	–	·	·
O=C(CSc1nc2ccc([N+](=O)[O-])cc2[nH]1)NC1CCCCCC1	–	–	5.6µM	–
CCOC(=O)c1ccccc1NC(=O)CSc1nc(=O)[nH]c2c1CCC2	·	·	–	–
COc1ccc(CN(C(=O)/C=C/c2ccccc2Cl)C2CCS(=O)(=O)C2)cc1 (centres undefined)	34	–	–	–
O=C(Cc1cccs1)N/N=C/C=C\c1ccco1	–	–	–	25µM
CCNC(=S)Nc1ccc(-c2nc3ccccc3[nH]2)cc1	40	103	–	?
COc1ccc(S(=O)(=O)N2CCCN(C)CC2)cc1	–	–	–	39.8µM
CC1(CCc2ccccc2)NC(=O)N(CC(=O)Nc2ccccc2)C1=O (centres undefined)	16.1	–	–	–
Cc1[nH]c2ccccc2c1/C=N/Nc1ccc([N+](=O)[O-])cc1	19	77	–	–
Cc1cc(C)c(C#N)c(OCc2ccc(Cl)nc2)n1	–	–	–	89.1µM
CC(=O)c1ccc(NC(=O)C2CCCN(S(=O)(=O)c3cn(C)cn3)C2)cc1 (centres undefined)	·	·	–	–
COc1ccc(C2=CC3=C(Br)C(=O)C(C)(OC(=O)c4ccc(Cl)nc4)C(=O)C3=CO2)cc1 (centres undefined)	–	–	–	10µM
COCc1cc(CN(C)C(=O)C2CCC(=O)N(Cc3cccc(OC)c3)C2)[nH]n1 (centres undefined)	–	–	–	–
CSc1ccc(/C=N/NC(=O)c2ccccc2Cl)cc1	31.8	91.3	–	–
COc1ccc(N(CC2CO2)S(=O)(=O)c2ccccc2)cc1 (centres undefined)	–	–	–	40µM
Cc1cc(Nc2ccc(Br)c(C)c2)n2nc(-c3ccco3)nc2n1	·	·	?	–
CN(CCOC(=O)c1ccc2c(c1)OCCO2)C(C)(C)C	17	–	–	–
CC(C)Cn1c(C(C)C)nc([N+](=O)[O-])c1Sc1ccc(Cl)cn1	–	–	?	–
O=C1CC[C@@H](CN(Cc2cccnc2)C2CCN(c3ccc(NC(=O)c4cnccn4)cc3)CC2)N1	·	·	–	·
CCC(=O)Nc1sc2c(c1C(N)=O)CCN(Cc1ccccc1)C2	13	24	?	–
Cc1cc(C)cc(-c2nc(-c3ccncc3)no2)c1	11	–	–	–
SMILES	CHX counter	Shiga toxin inh	FMDV antiviral	Sm TGR block
Nc1nc2ccc(Br)cc2s1	·	·	–	·
Cc1ccc(NC(=O)c2ccc([N+](=O)[O-])cc2)cc1S(=O)(=O)N(C)C	40	68	–	–
O=C(Nc1ccc(F)c(Cl)c1)Nc1csc2ccccc12	38	57	–	–
Cc1ccc(S(=O)(=O)c2nnn3c2nc(N2CCC(C)CC2)c2cc(Cl)ccc23)cc1C	·	·	–	–
COc1ccc(CCC(=O)NCc2ccc3c(c2)CCN3C(=O)c2cccc(C)c2)cc1	·	·	?	–
Cc1ccc(OCC(=O)O)c(-n2nc3ccccc3n2)c1	–	–	–	–
O=C(Nc1ncccn1)C12CC3CC(CC(C3)C1)C2	–	–	–	–
Cc1[nH]nc(NNC(=O)c2ccccc2)c1[N+](=O)[O-]	–	–	–	–
CCCN1C(=O)S/C(=C/c2ccc(N3CCOCC3)o2)C1=O	47	66	–	1.4µM
CCCCN(CC)CCNC(=O)c1c(C)oc2ncnc(N3CCOCC3)c12	·	·	–	–
COc1ccccc1CNC(=O)CCC1N=C2c3ccccc3N=C(SCc3ccc(C)cc3C)N2C1=O (centres undefined)	·	·	–	–
CCC[C@H](N[C@@H](C)C(=O)N1[C@@H]2CCCC[C@H]2C[C@H]1C(=O)O)C(=O)OCC	–	–	·	·
CCN(c1ccc(C)cc1C)S(=O)(=O)c1nnc(NC(=O)c2ccccc2OC)s1	·	·	?	–
Cc1cc2nc(-c3ccccn3)c(-c3ccccn3)nc2cc1C	18	–	·	–
O=C(CCl)N(Cc1ccccc1)c1ccccc1	26	–	22µM	5µM
Oc1ccccc1C1=Nc2ccccc2N=C(c2ccco2)C1	13	–	–	?
Cc1sc2ncnc(N/N=C/c3ccccc3O)c2c1C	36	34	–	–
CCN(CC(=O)Nc1c(F)cccc1F)C(=O)CCCc1cccs1	·	·	–	–
CCc1ccccc1NC(=O)c1cc2sccc2n1C	49	42	–	–
